Laboratory results: PubChem BioAssay (NCATS)
Results filed as inconclusive are left out. Calls of active or inactive are those of the source. Unless noted, the call rests on the fitted dose curve; in most records, active means well fitted inhibition curve with a large enough effect; inconclusive means small, poorly fitted or top-dose-only effect; inactive means flat fitted curve, though single readings scatter.

Assays:
[1] = qHTS drug screen for cell cycle checkpoint inhibitors in PARPi-resistant BRCA-mutant ovarian cancer cell lines. (AID 1963452; calls by dose curve); conditions: PEO1/OlaR viability, CellTiter-Glo luminescence, 96 h, stronger effect = lower value
Summary of the method: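 PEO1, PEO4 and PEO1/OlaR ovarian cancer cells, 600 per well, exposed 96 h at 37C to a dilution series. Viability read by CellTiter-Glo luminescence, normalized to DMSO and empty wells; activity summarized as Z-AUC.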

[2] = qHTS profiling for inhibitors of Plasmodium falciparum proliferation (AID 504749); further: nearly all actives have a fitted effect of over 60% in size; further: potency means the concentration at half of the fitted maximal effect;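 on activity, negative = inhibition: 0% = DMSO vehicle and full inhibition = artemisinin control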; conditions: P. falciparum in erythrocytes, SYBR Green DNA, 72 h
Summary of the method: (§1)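 Fluorescence of SYBR Green-bound parasite DNA, read at 485/535 nm, served as the growth measure. Infected erythrocytes were cultured with compound 72 h; artemisinin (0.29 uM) and DMSO wells defined the normalization range.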

3D7 = experiment: as above; conditions: P. falciparum in erythrocytes, SYBR Green DNA, 72 h; series mostly up to 28.7 µM
Summary of the method: as §1

7G8 = experiment: as above; conditions: P. falciparum in erythrocytes, SYBR Green DNA, 72 h; series mostly up to 28.7 µM
Summary of the method: as §1

AA1029 = experiment: as above; conditions: P. falciparum in erythrocytes, SYBR Green DNA, 72 h; series mostly up to 28.7 µM
Summary of the method: as §1

[3] = qHTS for identification of novel therapeutic agents for treatment of microphthalmiaassociated transcription factor (MiT) renal cell carcinoma (RCC) (AID 1963991); conditions: CellTiter-Glo, 48 h, stronger effect = lower value
Summary of the method: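 Curves over 11 concentrations were fitted to CellTiter-Glo luminescence, scaled between empty wells (0%) and DMSO (100%) viability. Cells were UOK109, UOK124 and UOK145 TFE3-fusion RCC lines at 500/well, exposed 48 hours at 37 C.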

[4] = measured here: PEO1 parental Z-AUC
[5] = at 28.7 µM (top of the series), parasite line A
[6] = at 28.7 µM (top of the series), parasite line B
[7] = TFE3-RCC UOK109 viability, measured here: UOK109 Z-AUC
[8] = TFE3-RCC viability, measured here: UOK124 Z-AUC
[9] = TFE3-RCC viability, measured here: UOK145 Z-AUC
[10] = at 12.8 µM (top of the series), parasite line A
[11] = at 12.8 µM (top of the series), parasite line B

Compound: CC1=CC(=O)c2ccccc2C1=O
- Z-AUC [1]: 0.899 (inactive)
- Z-AUC [1, 4]: 0.394
- Z-AUC ([1]; measured here: PEO4 Z-AUC): 0.252
- activity, negative = inhibition [2, 5]: -6.5% (inactive)
- activity, negative = inhibition [2, 6]: -23% (inactive)
- Potency (3D7): 7080 nM (active)
- Potency (7G8): 10000 nM (active)
- Potency (AA1029): inactive

Compound: CC1CC2C3CCC4=CC(=O)C=C[C@]4(C)[C@@]3(F)[C@@H](O)C[C@]2(C)[C@@]1(O)C(=O)CO (some centres not stated)
- z-score [3, 7]: 0.936
- z-score [3, 8]: 0.693
- z-score [3, 9]: 0.527

Compound: S=P(N1CC1)(N1CC1)N1CC1
- Z-AUC [1]: 0.79 (inactive)
- Z-AUC [1, 4]: 1.48
- Z-AUC ([1]; measured here: PEO4 Z-AUC): 1.59
- activity, negative = inhibition [2, 5]: -0.685% (inactive)
- activity, negative = inhibition [2, 6]: -0.221% (inactive)
- Potency (3D7): inactive
- Potency (7G8): inactive
- Potency (AA1029): inactive

Compound: Cc1nnc(C(=O)NC(C)(C)c2nc(C(=O)NCc3ccc(F)cc3)c(O)c(=O)n2C)o1
- z-score [3, 7]: 0.782
- z-score [3, 8]: 0.249
- z-score [3, 9]: 1.94

Compound: CNNCc1ccc(C(=O)NC(C)C)cc1
- Z-AUC [1]: 1.13 (inactive)
- Z-AUC [1, 4]: 0.747
- Z-AUC ([1]; measured here: PEO4 Z-AUC): 1.05
- activity, negative = inhibition [2, 5]: 0.0651% (inactive)
- activity, negative = inhibition [2, 6]: -2.63% (inactive)
- Potency (3D7): inactive
- Potency (AA1029): inactive

Compound: CN(CCOc1ccc(CC2SC(=O)NC2=O)cc1)c1ccccn1 (configuration not stated)
- Z-AUC [1]: 0.844 (inactive)
- Z-AUC [1, 4]: 0.498
- Z-AUC ([1]; measured here: PEO4 Z-AUC): 0.826
- activity, negative = inhibition [2, 5]: -1.7% (inactive)
- activity, negative = inhibition [2, 6]: -10% (inactive)
- Potency (3D7): inactive
- Potency (7G8): inactive
- Potency (AA1029): inactive

Compound: NCCCC(O)(P(=O)(O)O)P(=O)(O)O
- Z-AUC [1]: 0.983 (inactive)
- Z-AUC [1, 4]: 0.814
- Z-AUC ([1]; measured here: PEO4 Z-AUC): 0.863
- activity, negative = inhibition [2, 5]: 5.33% (inactive)
- activity, negative = inhibition [2, 6]: 1.25% (inactive)
- Potency (3D7): inactive
- Potency (7G8): inactive
- Potency (AA1029): inactive

Compound: COc1cc2c(Nc3ccc(Br)cc3F)ncnc2cc1OCC1CCN(C)CC1
- Z-AUC [1]: 0.231 (inactive)
- Z-AUC [1, 4]: 0.081
- Z-AUC ([1]; measured here: PEO4 Z-AUC): -0.0991
- Potency ([2]; parasite line A): 1780 nM (active)
- Potency ([2]; parasite line B): 1000 nM (active)
- Potency (3D7): 2510 nM (active)
- Potency (7G8): 3160 nM (active)
- Potency (AA1029): 2820 nM (active)

Compound: COC(c1ccccc1)(c1ccccc1)[C@H](Oc1nc(C)cc(C)n1)C(=O)O
- z-score [3, 7]: 1.16
- z-score [3, 8]: 0.918
- z-score [3, 9]: 0.706

Compound: CN1CCN(c2c(F)cc3c(=O)c(C(=O)O)cn(CCF)c3c2F)CC1
- activity, negative = inhibition [2, 5]: 1.69% (inactive)
- activity, negative = inhibition [2, 6]: 7.79% (inactive)
- Potency (3D7): inactive
- Potency (7G8): inactive
- Potency (AA1029): inactive

Compound: COc1cc(NS(=O)(=O)c2ccc(N)cc2)nc(OC)n1
- activity, negative = inhibition [2, 10]: 5.18% (inactive)
- activity, negative = inhibition [2, 11]: -3.51% (inactive)
- Potency (3D7): inactive
- Potency (7G8): inactive
- Potency (AA1029): inactive

Compound: CC(C)(C#N)c1cc(Cn2cncn2)cc(C(C)(C)C#N)c1
- z-score [3, 7]: 0.558
- z-score [3, 8]: 0.63
- z-score [3, 9]: 0.487
- activity, negative = inhibition [2, 5]: 5.33% (inactive)
- activity, negative = inhibition [2, 6]: 14.1% (inactive)
- Potency (3D7): inactive
- Potency (7G8): inactive
- Potency (AA1029): inactive

Compound: CN1CCN(c2c(F)cc3c(=O)c(C(=O)O)cn4c3c2OCN4C)CC1
- activity, negative = inhibition [2, 5]: 4.43% (inactive)
- activity, negative = inhibition [2, 6]: 17.6% (inactive)
- Potency (3D7): inactive
- Potency (7G8): inactive
- Potency (AA1029): inactive

Compound: COc1cccc(N(C)C(=S)Oc2ccc3c(c2)CCCC3)n1
- z-score [3, 7]: 0.559
- z-score [3, 8]: 0.578
- z-score [3, 9]: 1.67
- activity, negative = inhibition [2, 5]: -29.5% (inactive)
- activity, negative = inhibition [2, 6]: -22.3% (inactive)
- Potency (AA1029): inactive

Compound: Cc1noc(NS(=O)(=O)c2ccc(N)cc2)c1C
- activity, negative = inhibition [2, 5]: 13.7% (inactive)
- activity, negative = inhibition [2, 6]: 4.61% (inactive)
- Potency (3D7): inactive
- Potency (7G8): inactive
- Potency (AA1029): inactive

Compound: Nc1ccc(S(=O)(=O)Nc2ccccn2)cc1
- z-score [3, 7]: 1.57
- z-score [3, 8]: 0.543
- z-score [3, 9]: 0.723
- activity, negative = inhibition [2, 10]: -13.7% (inactive)
- activity, negative = inhibition [2, 11]: -1.88% (inactive)
- Potency (3D7): inactive
- Potency (7G8): inactive
- Potency (AA1029): inactive

Compound: CNCC[C@H](Oc1cccc2ccccc12)c1cccs1
- Potency (7G8): 2240 nM (active)
- Potency (AA1029): 7080 nM (active)

Compound: CNS(=O)(=O)Cc1ccc2[nH]cc(CCN(C)C)c2c1
- z-score [3, 7]: 0.748
- z-score [3, 8]: 0.938
- z-score [3, 9]: 0.747
- activity, negative = inhibition [2, 5]: -10.9% (inactive)
- activity, negative = inhibition [2, 6]: -3.89% (inactive)
- Potency (3D7): inactive
- Potency (7G8): inactive
- Potency (AA1029): inactive

Compound: Cc1cccc(Nc2ccncc2S(=O)(=O)NC(=O)NC(C)C)c1
- z-score [3, 7]: 0.581
- z-score [3, 8]: 0.17
- z-score [3, 9]: 0.58
- activity, negative = inhibition [2, 10]: -0.953% (inactive)
- activity, negative = inhibition [2, 11]: 11.1% (inactive)
- Potency (3D7): inactive
- Potency (7G8): inactive
- Potency (AA1029): inactive

Compound: N[C@@H](C(=O)N[C@@H]1C(=O)N2C(C(=O)O)=C(Cl)CS[C@H]12)c1ccccc1
- z-score [3, 7]: 1.18
- z-score [3, 8]: 0.137
- z-score [3, 9]: 0.843
- activity, negative = inhibition [2, 5]: 10% (inactive)
- activity, negative = inhibition [2, 6]: -2.02% (inactive)
- Potency (3D7): inactive
- Potency (7G8): inactive
- Potency (AA1029): inactive

Compound: COCCCOc1cc(C[C@@H](C[C@H](N)[C@@H](O)C[C@H](C(=O)NCC(C)(C)C(N)=O)C(C)C)C(C)C)ccc1OC
- z-score [3, 7]: 1.1
- z-score [3, 8]: 0.318
- z-score [3, 9]: 1.4

Compound: Cc1ccnc2c1NC(=O)c1cccnc1N2C1CC1
- activity, negative = inhibition [2, 5]: 0.983% (inactive)
- activity, negative = inhibition [2, 6]: -17.2% (inactive)
- Potency (3D7): inactive
- Potency (AA1029): inactive

Compound: Cc1ncc([N+](=O)[O-])n1CCO
- activity, negative = inhibition [2, 5]: -7.64% (inactive)
- activity, negative = inhibition [2, 6]: 6.06% (inactive)
- Potency (3D7): inactive
- Potency (7G8): inactive
- Potency (AA1029): inactive

Compound: COc1ccc2c(c1)c(CC(=O)OCC(=O)O)c(C)n2C(=O)c1ccc(Cl)cc1
- z-score [3, 7]: 1.12
- z-score [3, 8]: 1.19
- z-score [3, 9]: 0.507

Compound: CO[C@@H]1[C@@H](OC(N)=O)[C@@H](O)[C@H](Oc2ccc3c(O)c(NC(=O)c4ccc(O)c(CC=C(C)C)c4)c(=O)oc3c2C)OC1(C)C
- z-score [3, 7]: 0.755
- z-score [3, 8]: 0.269
- z-score [3, 9]: 0.567
